Screening results deposited in PubChem BioAssay by National Center for Advancing Translational Sciences (NCATS).
BAZ2B block – BAZ2B (human) inhibition; Q9UIF8; Potency, µM (top dose mostly 114 µM), for the others: top-dose activity change, negative = inhibition, usual class: inhibitors; AID 504333; actives 4.4% (n = 360,000); AlphaScreen BAZ2B-H3K14Ac peptide displacement; note: % is set by controls: 0 for no effect and ±100 for the full control effect; nearly all actives have a fitted effect of over 60% in size
Target sequence (Q9UIF8 whole entry, looked up): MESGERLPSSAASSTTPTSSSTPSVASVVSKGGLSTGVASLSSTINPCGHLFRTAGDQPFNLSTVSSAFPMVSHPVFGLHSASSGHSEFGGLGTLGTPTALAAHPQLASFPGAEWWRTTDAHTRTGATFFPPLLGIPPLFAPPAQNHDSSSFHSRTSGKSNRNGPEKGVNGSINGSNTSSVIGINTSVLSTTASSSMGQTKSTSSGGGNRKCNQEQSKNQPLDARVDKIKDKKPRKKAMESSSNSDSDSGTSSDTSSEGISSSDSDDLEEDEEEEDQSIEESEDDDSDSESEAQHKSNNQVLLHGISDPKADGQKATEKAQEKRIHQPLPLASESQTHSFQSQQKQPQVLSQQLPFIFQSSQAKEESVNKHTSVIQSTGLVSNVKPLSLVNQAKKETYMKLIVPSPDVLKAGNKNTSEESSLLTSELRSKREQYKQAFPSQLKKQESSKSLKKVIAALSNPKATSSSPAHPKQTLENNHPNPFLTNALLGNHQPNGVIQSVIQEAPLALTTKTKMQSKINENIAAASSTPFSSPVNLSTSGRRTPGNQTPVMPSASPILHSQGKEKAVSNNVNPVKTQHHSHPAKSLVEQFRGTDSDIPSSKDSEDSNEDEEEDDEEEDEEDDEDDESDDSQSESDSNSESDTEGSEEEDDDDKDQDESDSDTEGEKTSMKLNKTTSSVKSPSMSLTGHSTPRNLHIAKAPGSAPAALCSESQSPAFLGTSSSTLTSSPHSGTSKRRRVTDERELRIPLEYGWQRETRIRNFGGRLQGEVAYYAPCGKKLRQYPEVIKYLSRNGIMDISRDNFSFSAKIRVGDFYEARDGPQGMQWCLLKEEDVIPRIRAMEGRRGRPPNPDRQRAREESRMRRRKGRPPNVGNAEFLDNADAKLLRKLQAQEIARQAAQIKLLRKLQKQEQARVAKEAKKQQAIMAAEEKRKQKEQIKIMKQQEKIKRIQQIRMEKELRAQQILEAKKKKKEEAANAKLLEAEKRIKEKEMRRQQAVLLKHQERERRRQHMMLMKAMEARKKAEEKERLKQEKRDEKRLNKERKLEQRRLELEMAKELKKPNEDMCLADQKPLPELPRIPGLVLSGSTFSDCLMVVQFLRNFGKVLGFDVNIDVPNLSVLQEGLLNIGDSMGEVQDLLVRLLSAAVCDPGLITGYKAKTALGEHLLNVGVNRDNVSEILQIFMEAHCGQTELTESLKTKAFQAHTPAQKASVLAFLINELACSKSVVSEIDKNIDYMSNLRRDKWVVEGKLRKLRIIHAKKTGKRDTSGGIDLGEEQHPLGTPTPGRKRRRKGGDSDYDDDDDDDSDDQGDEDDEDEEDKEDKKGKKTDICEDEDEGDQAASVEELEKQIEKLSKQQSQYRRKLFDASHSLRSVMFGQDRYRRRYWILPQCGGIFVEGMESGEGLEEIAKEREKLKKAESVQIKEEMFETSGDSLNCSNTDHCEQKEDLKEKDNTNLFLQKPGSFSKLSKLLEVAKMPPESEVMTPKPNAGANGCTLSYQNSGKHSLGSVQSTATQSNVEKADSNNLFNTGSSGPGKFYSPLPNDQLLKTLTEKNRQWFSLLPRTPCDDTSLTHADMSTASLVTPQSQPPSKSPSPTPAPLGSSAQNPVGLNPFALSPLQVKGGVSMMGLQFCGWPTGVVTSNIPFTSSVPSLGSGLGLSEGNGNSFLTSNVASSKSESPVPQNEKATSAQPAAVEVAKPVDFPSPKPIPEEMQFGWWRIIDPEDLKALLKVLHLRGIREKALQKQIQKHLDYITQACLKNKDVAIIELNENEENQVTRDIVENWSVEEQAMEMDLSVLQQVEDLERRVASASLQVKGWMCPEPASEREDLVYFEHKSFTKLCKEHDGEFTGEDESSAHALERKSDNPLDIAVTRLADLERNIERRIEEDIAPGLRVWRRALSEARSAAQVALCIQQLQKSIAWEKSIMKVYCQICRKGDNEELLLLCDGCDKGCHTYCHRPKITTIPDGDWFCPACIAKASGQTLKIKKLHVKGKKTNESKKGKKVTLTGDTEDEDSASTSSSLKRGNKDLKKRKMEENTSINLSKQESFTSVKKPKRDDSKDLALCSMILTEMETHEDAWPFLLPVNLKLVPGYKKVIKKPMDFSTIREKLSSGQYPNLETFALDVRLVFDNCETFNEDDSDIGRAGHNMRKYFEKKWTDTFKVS
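Inhibition is scored as reduced AlphaScreen emission. The BAZ2B/b-H3(5-23)K14Ac complex (50 nM each) in PBS pH 7.4, 0.01% Tween-20 meets compound (up to 110 uM) for 30 min at RT before bead addition.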
VDR inh – vitamin D3 receptor (human) inhibition; P11473; VDR-SRC2-3 peptide fluorescence polarization, 2 h; Potency, µM, for inactives: max response, negative = inhibition, usual class: inhibitors; actives 0.93% (n = 400,000); note: % is set by controls: 0 for no effect and ±100 for the full control effect
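Fluorescence polarization assay of small-molecule disruption of VDR binding to coregulator peptide SRC2-3. Compounds and controls pin-transferred, then read after 2 h incubation at ambient room temperature.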
JMJD2A Tudor – blocks the human JMJD2A Tudor domain | O75164 | AlphaScreen JMJD2A-Tudor / H3K4me3 peptide binding | Potency, µM (top dose mostly 114 µM), for inactives: at the top dose activity change, negative = inhibition, most hits filed as inhibitors | actives 4.4% (n = 390,000); note: % is set by controls: 0 for no effect and ±100 for the full control effect; nearly all actives have a fitted effect of over 50% in size
HP1b binding inh – blocks HP1-beta chromodomain binding to methylated histone tails; P83916; AlphaScreen HP1-beta / biotin-H3K9me3 peptide binding; Potency, µM (series often up to 114 µM), for inactives: top-dose activity change, negative = inhibition, usual class: inhibitors; actives 0.56% (n = 390,000); AID 540317; note: nearly all actives have a fitted effect of over 70% in size
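AlphaScreen: HP1-beta (50 nM) preformed 30 min with biotin-H3(1-18)K9me3 peptide (50 nM) in PBS pH 7.4, 0.01% Tween-20. Compound added for 30 min at RT, then streptavidin donor/nickel chelate acceptor beads (10 ug/mL) for 30 min.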
PLK1 PBD block – inhibitors of human PLK1 polo-box domain binding; P53350; Plk1 PBD binding of FITC phosphopeptide, fluorescence polarization; Potency, µM, inactives show max response, negative = inhibition, usual class: inhibitors; actives 2.8% (n = 360,000); note: series mostly up to about 57 µM; % is set by controls: 0 for no effect and ±100 for the full control effect; nearly all actives have a fitted effect of over 65% in size
L3MBTL1 inh – blocks human L3MBTL1; AID 485360; Q9Y468; actives 0.66% (n = 230,000); Potency, µM (top dose mostly 57.1 µM), for inactives: top-dose activity, negative = inhibition, hits mostly inhibitors; AlphaScreen L3MBTL1–H3K9me1 peptide binding; note: % is set by controls: 0 for no effect and ±100 for the full control effect; nearly all actives have a fitted effect of over 60% in size
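L3MBTL1 50 nM + b-AHA-H3(1-15)K9me1 75 nM, 30 min RT; compound added, 30 min RT; streptavidin donor/Ni-chelate acceptor beads 10 ug/mL each final, 30 min RT dark; AlphaScreen read.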
The depositor's hits bear a star; ? = inconclusive; / = no result given; ! = a repeat was not active; [ ] = dose if it differs, or a comment. Shown are actives, neighbours in structure and some others; about 6.9% of the full set was active somewhere. Calls come from the whole dose curve; as a rule, active = well fitted curve in the direction sought with a large enough effect; inconclusive = small, poorly fitted or top-dose-only effect, or another doubt; inactive = no such curve, though single readings can be large; an effect the other way counts as inactive or inconclusive. Potency is the fitted concentration of half-maximal effect.

SMILES	BAZ2B block	VDR inh	JMJD2A Tudor	HP1b binding inh	PLK1 PBD block	L3MBTL1 inh
C=C(C)[C@H]1CN[C@H](C(=O)O)[C@H]1CC(=O)O	/	-0.8%	39.8µM*	?	0.2%	/
Cc1nn(CCc2n[nH]c(=S)n2-c2cccc(Cl)c2)c(C)c1[N+](=O)[O-]	1.7%	0.7%	44.7µM*	21.3%	-15.2%	/
C=CCc1cc(OC)c2c(c1OC)OCO2	/	-0.2%	/	/	/	/
CSc1ncc(/C=C2/C(=O)NC(=O)N(C3CCCCC3)C2=O)cn1	?	20µM*	?	-19.8%	10.6µM*	0.0%
O=[As]O[As]=O (configuration not stated)	/	6.8%	/	/	/	/
C[C@H](NC(=O)[C@@H](N)Cc1ccc(O)cc1)C(=O)NCC(=O)N(C)[C@@H](Cc1ccccc1)C(=O)NCCO	/	-1.6%	/	/	/	/
CCCCCCCCCOc1ccc2[nH]cc(CCN)c2c1	35.5µM*	120.3%	/	/	/	/
COc1ccc(N/N=C/c2c(O)n(-c3ccc(C)c(C)c3)c(=O)[nH]c2=O)cc1	-35.7%	?	35.5µM*	-13.5%	?	-0.3%
O=C(Oc1ccccc1)N1CCC2(CCN(Cc3ccccc3)CC2)CC1	/	-0.6%	/	/	/	/
CC(N)(COP(=O)(O)Oc1ccccc1)C(=O)O (configuration not stated)	/	22.9%	/	/	/	/
CCCCCn1c(NC(=O)c2ccco2)c(C(=O)OCC)c2nc3ccccc3nc21	6.6%	5.01µM*	?	?	?	9.1%
CC1(C)CC(=O)C(C2(O)C(=O)NC(=O)NC2=O)=C(O)C1	-31.0%	44.7µM*	-21.4%	26.0%	-9.8%	-13.0%
CCc1n[nH]c(=S)n1/N=C/c1c(C)nn(-c2ccccc2)c1Cl	-4.4%	-12.4%	?	35.3%	-8.3%	/
CN1CC[C@@]2(C)c3cc(O)ccc3N(C)[C@@H]12	/	?	3.98µM*!	?	5.32µM*	/
CCOC(=O)c1ccccc1NC(=O)N(Cc1ccc(CC)cc1)Cc1cn[nH]c1-c1ccc(OC)cc1	25.8%	11.2%	16.6%	64.2%	/	/
C/C=C(/C)C(=O)OC1CC[C@]2(C)C3CCC4[C@]5(O)CC(O)[C@]6(O)C(CN7CC(C)CCC7[C@]6(C)O)[C@]5(O)C[C@@]42O[C@]13O (some centres not stated)	/	19.2%	/	/	/	/
Cc1ccc(CN(C)CCc2ccccn2)cc1	?	-9.9%	3.16µM*	?	-5.4%	/
CCCCNC(=O)c1c(N)n(CCCOC)c2nc3ccccc3nc12	51.0%	50.1µM*	93.3%	165.3%	-2.8%	/
Cc1cccc(Cc2cnc(NC(=O)c3ccc4c(c3)CC(c3ccccc3)OC4=O)s2)c1 (configuration not stated)	0.5%	14.2%	6.9%	61.6%	/	/
S=c1[nH]nc(-c2ccccc2)n1C1C=CCCC1 (configuration not stated)	-3.1%	-6.5%	3.16µM*	5.0%	-28.6%	-6.8%
C[C@@H](Cc1ccc(O)cc1)NC[C@@H](O)c1cc(O)cc(O)c1	/	5.6%	/	/	/	/
C=C(C)[C@H]1CN[C@H](C(=O)O)[C@@H]1CC(=O)O	/	10.7%	/	/	/	/
COc1cc2c(cc1OC)[C@@]13CCN4CC5=CCOC6CC(=O)N2C1[C@H]6[C@@H]5C[C@@H]43 (some centres not stated)	/	-1.0%	/	/	/	/
CC(C)(C)c1o[nH]c(=O)c1C[C@H](N)C(=O)O	/	-1.6%	/	/	/	/
